Only some compounds are listed: those with a hit (about 3.5% of all), similar ones and a draw of the others.
Mtb hypoxia inh = Mtb hypoxia fluorescent reporter inhibition; fluorescence inhibition, % (test concentration not listed); 300,000 compounds, 0.1% hits; AID 1159583; M. tuberculosis hypoxia-regulated fluorescent reporter, fluorescence; in the data active = fluorescence inhibition mostly above about 23%, no sharp cut-off; inactive = mostly below about 17%
Mtb UGM inh = Mtb UDP-galactopyranose mutase inhibition; P9WIQ1; purified UGM, fluorescence polarization probe displacement; inhibition, % at 10 µM; 320,000 compounds, 0.06% hits; AID 504406; in the data active = inhibition above about 10%, passing the limit was not always enough; inconclusive = no clear call, values can overlap the other calls
Rv3671c inh = inhibitors of M. tuberculosis serine protease Rv3671c; P9WHR9; inhibition, % at 5.96 µM; 320,000 compounds, 0.048% hits; AID 2606; in the data active = inhibition above about 38%;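 also: extracellular domain of Rv3671c used as enzyme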
FBA Mtb inh = inhibitors of M. tuberculosis fructose-bisphosphate aldolase. inhibition, % at 1 µM. P9WQA3. purified M. tuberculosis FBA, fluorescence read-out. AID 588726. 360,000 compounds, 2.3% hits; in the data active = inhibition above about 27%
Target sequence (P9WQA3 whole entry, looked up): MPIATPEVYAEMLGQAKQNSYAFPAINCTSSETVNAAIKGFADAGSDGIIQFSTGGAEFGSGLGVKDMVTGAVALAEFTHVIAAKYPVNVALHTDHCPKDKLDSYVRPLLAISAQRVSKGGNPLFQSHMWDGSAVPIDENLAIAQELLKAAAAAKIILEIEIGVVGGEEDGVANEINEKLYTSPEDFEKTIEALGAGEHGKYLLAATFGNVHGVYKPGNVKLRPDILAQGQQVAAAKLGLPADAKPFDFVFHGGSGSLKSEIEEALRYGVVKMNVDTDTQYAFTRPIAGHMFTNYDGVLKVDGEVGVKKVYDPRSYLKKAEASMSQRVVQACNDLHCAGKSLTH
GDH-TPI inh = counter-screen for M. tuberculosis FBA inhibitors: GDH-TPI coupled enzymes. GDH-TPI coupled enzyme counterscreen, NADH absorbance. inhibition, % at 4.8 µM. 360,000 compounds, 1.2% hits. AID 588335; in the data active = inhibition above about 30%
FadD28 FP inh = blocks FadD28 binding to the bisubstrate probe. inhibition, % at 12.5 µM. fluorescence polarization. AID 588549. 360,000 compounds, 0.22% hits; in the data active = inhibition above about 8.5%, passing the limit was not always enough; inconclusive = no clear call, values can overlap the other calls
A number is an active result; . = inactive; ? = inconclusive; / = not tested or not shown; + = active, no number.

SMILES	Mtb hypoxia inh	Mtb UGM inh	Rv3671c inh	FBA Mtb inh	GDH-TPI inh	FadD28 FP inh
CCN(C(=O)COC(=O)c1cc2ccccc2cc1O)C1CCS(=O)(=O)C1 (configuration not stated)	.	.	.	.	.	.
Cn1c(=O)c2c(ncn2CC(=O)N/N=C/C=C/c2ccco2)n(C)c1=O	/	.	.	.	32	.
Cc1c(C)c2ccc(O)c(CN3CCN(C)CC3)c2oc1=O	.	.	/	+	.	.
COc1ccc2c(c1)CC/C(=C\c1ccc(OC)c(Cn3nc(C)cc3C)c1)C2=O	.	.	.	.	.	.
COc1ccc(/C=N/Nc2cc(C)nc(NS(=O)(=O)c3ccc(C)cc3)n2)cc1	/	.	.	.	.	.
CC1(C)CC(=O)C2=C(C1)NC1=C(C(=O)c3ccccc31)C2c1cc([N+](=O)[O-])ccc1O (configuration not stated)	.	.	.	.	.	21
CCOC(=O)N1CCN(/C=C(\C#N)c2nc3ccccc3s2)CC1	.	.	.	.	34.6	.
COc1cccc(C(=O)OCC(=O)NC(=O)NC2CCCC2)c1O	.	.	.	.	.	12
NC(=O)c1ccc(C(=O)NN=C(Cc2ccccc2)c2ccccc2)cc1	.	/	/	/	/	/
O=C1c2ccccc2C(=O)N1CCCCc1cn(CC2CCC(C3CCC(Cn4cc(CCCCN5C(=O)c6ccccc6C5=O)nn4)O3)O2)nn1 (configuration not stated)	.	/	/	/	/	/
CCCCCCCCCCCCCCCC[n+]1cccc2ccccc21	.	.	.	.	.	17
N#Cc1nc(-c2cccs2)oc1NCc1ccco1	.	.	.	+	.	.
O=C(O)c1cccc(N2C(=O)c3cccc4cccc(c34)C2=O)c1	.	.	/	.	.	.
CN1C(=O)C2C(C=Cc3ccccc3)N3C(=O)CN(Cc4ccccn4)C(=O)[C@@]3(Cc3ccccc3)C2C1=O (some centres not stated)	.	/	/	/	/	/
Cc1cc(C=C2C(=O)NC(=O)N(c3ccc(F)cc3)C2=O)c(C)n1-c1ccc(C(=O)O)cc1	.	/	/	/	/	/
Cc1c(OCC(=O)NCC2CCC(C(=O)O)CC2)ccc2c3c(c(=O)oc12)CCC3 (configuration not stated)	/	.	.	.	.	.
CCN(CC)c1ccc(C=NNC(=O)c2cccc(S(=O)(=O)Nc3ccccc3OC)c2)cc1	.	/	/	/	/	/
COC(=O)c1ccc(COc2ccc(/C=N/Nc3nc(C)cc(=O)[nH]3)cc2)cc1	/	.	.	.	36	.
Cc1cc(/C=C2\NC(=O)NC2=O)c(C)n1-c1cccnc1	.	.	.	.	45	.
COC(=O)COc1ccc2c(=O)c(-c3ccccc3)coc2c1	.	.	.	.	.	.
CCCSCCCNC(=O)Cn1nc(CC)n2c(cc3c(OC)cccc32)c1=O	.	.	.	.	.	.
CC(C)=CCn1c2ccc(NC(=O)Nc3cccnc3)cc2c(=O)n1C	/	/	/	141.4	.	.
Cn1c(/C=N/NC(=O)c2ccccc2)nc2ccccc21	/	.	.	.	47	.
CCc1cc(=O)oc2c(CN3CCCC3)c(O)c(Cl)cc12	.	.	.	+	.	.
COc1cccc(/C=N/NC(=O)c2ccc(=O)[nH]n2)c1O	/	.	.	.	31	.
SMILES	Mtb hypoxia inh	Mtb UGM inh	Rv3671c inh	FBA Mtb inh	GDH-TPI inh	FadD28 FP inh
Cc1ccc(C(=O)N/N=C/c2ccc(N3CCOCC3)cc2)c(C)c1	/	.	.	.	34	.
CCN(CC)CCN(C(=O)c1ccc2c(c1)OCCO2)c1nc2cc3c(cc2s1)OCO3	.	.	.	.	.	.
COc1ccc(/C=C2\N=C(SC)NC2=O)cc1	/	.	.	.	.	.
CCn1c(C)csc1=NC(=O)c1ccccc1	/	.	.	.	34	.
CC1(C)Nc2ccccc2C(=O)N1c1ccccc1	.	.	.	115	.	.
O=C(COc1ccc(C=NNC(=O)c2ccccc2Br)cc1)Nc1ccccc1	.	/	/	/	/	/
c1ccc2sc(-c3ccc4c(c3)OCO4)nc2c1	.	.	.	130	.	.
C[C@H](O)[C@H](O)[C@H]1CNc2nc(N)[nH]c(=O)c2N1	/	.	.	73.4	.	.
Cc1c(Cc2ccccc2)sc(N=Cc2c(O)ccc3ccccc23)c1C(N)=O	.	/	/	/	/	/
O=C(NN=Cc1ccc([N+](=O)[O-])cc1)c1cc(C2CC2)[nH]n1	.	/	/	/	/	/
O=C(CCN1C(=O)NC2(CCCC2)C1=O)Nc1ccc(Sc2ccc(Br)cc2)cc1	/	/	/	.	.	.
COc1cc(C2Nc3ccccc3C(=O)N2c2ccccc2)ccc1O (configuration not stated)	.	.	.	.	.	.
C=CCn1c(SCC(=O)c2ccc(NS(=O)(=O)c3ccccc3)cc2)nnc1-c1cccs1	.	.	.	.	35	.
O=[N+]([O-])c1ccc(CNc2ccc(Cl)cc2)s1	.	.	.	.	.	10
N#Cc1c(C(F)(F)F)cc(-c2ccc(Cl)cc2)[nH]c1=O	.	.	.	177	.	.
O=C(c1ccc(=O)oc1)N1CCN(C(c2ccccc2)c2ccccc2)CC1	.	.	.	.	39	.
O=c1cc(-c2ccccc2)c2cc(Cl)c(O)c(CN3CCOCC3)c2o1	.	.	.	.	.	.
Cn1nc(NC(=O)C(F)(F)F)c2ncc(-c3ccccc3)nc21	/	/	/	.	32	.
O=C(c1ccco1)c1cn(CC(=O)N2CCCCCC2)c2ccccc12	/	.	.	.	38	.
C=C(C)Cn1c2ccc(NC(=O)CCc3cccnc3)cc2c(=O)n1C	/	/	/	+	.	.
CCN(CC)c1ccc(C=NNc2nc(C)cc(C)n2)cc1	.	/	/	/	/	/
NC(=NOC(=O)C=Cc1ccccc1Cl)c1ccccn1	.	/	/	/	/	/
CCN(CC)c1ccc(C=Nn2c(=S)[nH]nc(C)c2=O)cc1	.	/	/	/	/	/
N#C/C(=C(/O)c1ccco1)c1nc2ccccc2s1	.	.	.	.	56	.
Cc1c(/C=N/NC(=O)c2ccc(Br)o2)cnn1C	/	.	.	127	.	.
SMILES	Mtb hypoxia inh	Mtb UGM inh	Rv3671c inh	FBA Mtb inh	GDH-TPI inh	FadD28 FP inh
COCCCNC(=O)Cn1cc(/C=C2\C(=O)NC(=O)N(c3ccccc3F)C2=O)c2ccccc21	.	23	.	.	.	.
COc1ccc2[nH]c(C(=O)NN=Cc3ccc(O)cc3O)cc2c1	.	/	/	/	/	/
O=C1NC(=O)N(c2ccc3c(c2)OCO3)C(=O)/C1=C/c1ccc(N2CCCCC2)o1	.	.	.	.	.	.
Nc1cc(C(F)(F)F)ccc1C(=O)O	/	.	.	76	.	.
CCC1OC23CCCCC2C(C#N)(C(=N)O3)C1(C#N)C#N (configuration not stated)	.	.	.	58	.	.
O=C(NCCCN1CCOCC1)c1ccc2c(c1)N(Cc1cccc(Cl)c1)C(=O)CS2	.	.	.	.	.	.
COc1ccc(NS(=O)(=O)c2cccc(C(=O)NN=Cc3cc(Br)c(O)c(Br)c3)c2)cc1	.	.	.	.	41	.
Cc1ccn2c(NC(=O)c3cccs3)c(-c3ccccc3)nc2c1	.	.	.	.	.	.
